# Measured values reported in the supplement of paper PMC10849652.
# Of roughly 8,800 targets only a part is listed; those with a hit were picked by preference. About 0.5% of all pairs of compound and target were hits. A number with no mark means an inactive call.
# What was measured:
# Experiment in all cases: log2 fold change, soluble protein after heating vs DMSO (PISA); higher = thermal stabilisation; K562 lysate, 10 uM; active = over 0.2 and 3.5 SD of the protein, either way, in both replicates (recomputed)
# ibrutinib = compound: C=CC(=O)N1CCC[C@@H](n2nc(-c3ccc(Oc4ccccc4)cc3)c3c(N)ncnc32)C1 [ibrutinib]
# Method in brief: (§1)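 The values are log-two fold changes in thermal stability compared with solvent controls and come from duplicates. They were obtained by TMTpro 16plex LC-MS/MS, with channel sums equalised, on the supernatant after 21,000xg for 90 min. That supernatant came from crude K562 extract at 1 mg/mL protein treated with 10 μM compound for 30 min, heated for 3 min across 48°C-58°C, pooled and brought to 0.5% NP-40 at 4°C.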
# [1] = compound: CC(=O)c1cnc2ccc(-c3cc(Cl)c(O)c(Cl)c3)nc2c1N[C@H]1CC[C@H](CN(C)C)CC1
# Method in brief: as §1
# ralimetinib = compound: CC(C)(C)Cn1c(N)nc2ccc(-c3[nH]c(C(C)(C)C)nc3-c3ccc(F)cc3)nc21 [ralimetinib]
# Method in brief: as §1
# [2] = compound: CC(C)(O)CC(=O)NCCn1ccc2ncnc(Nc3ccc(Oc4cccc(C(F)(F)F)c4)c(Cl)c3)c21
# Method in brief: as §1
# [3] = compound: CC(C)C1=C2N=C(C=C(N2N=C1)NCC3=CC=CC=C3)NCCCCCCN
# Method in brief: as §1
# [4] = compound: CC1=C(C(CC(=O)N1)C2=CC=C(C=C2)C(F)(F)F)C(=O)NC3=C(C=C4C(=C3)C=NN4)F
# Method in brief: as §1
# [5] = compound: CC1=C(C2=C(C=C1)C(=O)C3=CC=CC=C3N2CCCN)C
# Method in brief: as §1
# [6] = compound: CC1=C(C=C(C=C1)NC(=O)C2=CC(=CC=C2)C(C)(C)C#N)NC3=CC4=C(C=C3)N=CN(C4=O)C
# Method in brief: as §1
# [7] = compound: CC1=C(C=C(C=C1)NC(=O)C2=CC(=CC=C2)N(C)C)NC(=O)C3=CC=C(C=C3)O
# Method in brief: as §1
# [8] = compound: CC1=CC=C(C=C1)SC2=C3C=C(SC3=CN=C2)C(=O)N
# Method in brief: as §1
# Sequence of UniProt P42858 (P42858 whole entry, looked up): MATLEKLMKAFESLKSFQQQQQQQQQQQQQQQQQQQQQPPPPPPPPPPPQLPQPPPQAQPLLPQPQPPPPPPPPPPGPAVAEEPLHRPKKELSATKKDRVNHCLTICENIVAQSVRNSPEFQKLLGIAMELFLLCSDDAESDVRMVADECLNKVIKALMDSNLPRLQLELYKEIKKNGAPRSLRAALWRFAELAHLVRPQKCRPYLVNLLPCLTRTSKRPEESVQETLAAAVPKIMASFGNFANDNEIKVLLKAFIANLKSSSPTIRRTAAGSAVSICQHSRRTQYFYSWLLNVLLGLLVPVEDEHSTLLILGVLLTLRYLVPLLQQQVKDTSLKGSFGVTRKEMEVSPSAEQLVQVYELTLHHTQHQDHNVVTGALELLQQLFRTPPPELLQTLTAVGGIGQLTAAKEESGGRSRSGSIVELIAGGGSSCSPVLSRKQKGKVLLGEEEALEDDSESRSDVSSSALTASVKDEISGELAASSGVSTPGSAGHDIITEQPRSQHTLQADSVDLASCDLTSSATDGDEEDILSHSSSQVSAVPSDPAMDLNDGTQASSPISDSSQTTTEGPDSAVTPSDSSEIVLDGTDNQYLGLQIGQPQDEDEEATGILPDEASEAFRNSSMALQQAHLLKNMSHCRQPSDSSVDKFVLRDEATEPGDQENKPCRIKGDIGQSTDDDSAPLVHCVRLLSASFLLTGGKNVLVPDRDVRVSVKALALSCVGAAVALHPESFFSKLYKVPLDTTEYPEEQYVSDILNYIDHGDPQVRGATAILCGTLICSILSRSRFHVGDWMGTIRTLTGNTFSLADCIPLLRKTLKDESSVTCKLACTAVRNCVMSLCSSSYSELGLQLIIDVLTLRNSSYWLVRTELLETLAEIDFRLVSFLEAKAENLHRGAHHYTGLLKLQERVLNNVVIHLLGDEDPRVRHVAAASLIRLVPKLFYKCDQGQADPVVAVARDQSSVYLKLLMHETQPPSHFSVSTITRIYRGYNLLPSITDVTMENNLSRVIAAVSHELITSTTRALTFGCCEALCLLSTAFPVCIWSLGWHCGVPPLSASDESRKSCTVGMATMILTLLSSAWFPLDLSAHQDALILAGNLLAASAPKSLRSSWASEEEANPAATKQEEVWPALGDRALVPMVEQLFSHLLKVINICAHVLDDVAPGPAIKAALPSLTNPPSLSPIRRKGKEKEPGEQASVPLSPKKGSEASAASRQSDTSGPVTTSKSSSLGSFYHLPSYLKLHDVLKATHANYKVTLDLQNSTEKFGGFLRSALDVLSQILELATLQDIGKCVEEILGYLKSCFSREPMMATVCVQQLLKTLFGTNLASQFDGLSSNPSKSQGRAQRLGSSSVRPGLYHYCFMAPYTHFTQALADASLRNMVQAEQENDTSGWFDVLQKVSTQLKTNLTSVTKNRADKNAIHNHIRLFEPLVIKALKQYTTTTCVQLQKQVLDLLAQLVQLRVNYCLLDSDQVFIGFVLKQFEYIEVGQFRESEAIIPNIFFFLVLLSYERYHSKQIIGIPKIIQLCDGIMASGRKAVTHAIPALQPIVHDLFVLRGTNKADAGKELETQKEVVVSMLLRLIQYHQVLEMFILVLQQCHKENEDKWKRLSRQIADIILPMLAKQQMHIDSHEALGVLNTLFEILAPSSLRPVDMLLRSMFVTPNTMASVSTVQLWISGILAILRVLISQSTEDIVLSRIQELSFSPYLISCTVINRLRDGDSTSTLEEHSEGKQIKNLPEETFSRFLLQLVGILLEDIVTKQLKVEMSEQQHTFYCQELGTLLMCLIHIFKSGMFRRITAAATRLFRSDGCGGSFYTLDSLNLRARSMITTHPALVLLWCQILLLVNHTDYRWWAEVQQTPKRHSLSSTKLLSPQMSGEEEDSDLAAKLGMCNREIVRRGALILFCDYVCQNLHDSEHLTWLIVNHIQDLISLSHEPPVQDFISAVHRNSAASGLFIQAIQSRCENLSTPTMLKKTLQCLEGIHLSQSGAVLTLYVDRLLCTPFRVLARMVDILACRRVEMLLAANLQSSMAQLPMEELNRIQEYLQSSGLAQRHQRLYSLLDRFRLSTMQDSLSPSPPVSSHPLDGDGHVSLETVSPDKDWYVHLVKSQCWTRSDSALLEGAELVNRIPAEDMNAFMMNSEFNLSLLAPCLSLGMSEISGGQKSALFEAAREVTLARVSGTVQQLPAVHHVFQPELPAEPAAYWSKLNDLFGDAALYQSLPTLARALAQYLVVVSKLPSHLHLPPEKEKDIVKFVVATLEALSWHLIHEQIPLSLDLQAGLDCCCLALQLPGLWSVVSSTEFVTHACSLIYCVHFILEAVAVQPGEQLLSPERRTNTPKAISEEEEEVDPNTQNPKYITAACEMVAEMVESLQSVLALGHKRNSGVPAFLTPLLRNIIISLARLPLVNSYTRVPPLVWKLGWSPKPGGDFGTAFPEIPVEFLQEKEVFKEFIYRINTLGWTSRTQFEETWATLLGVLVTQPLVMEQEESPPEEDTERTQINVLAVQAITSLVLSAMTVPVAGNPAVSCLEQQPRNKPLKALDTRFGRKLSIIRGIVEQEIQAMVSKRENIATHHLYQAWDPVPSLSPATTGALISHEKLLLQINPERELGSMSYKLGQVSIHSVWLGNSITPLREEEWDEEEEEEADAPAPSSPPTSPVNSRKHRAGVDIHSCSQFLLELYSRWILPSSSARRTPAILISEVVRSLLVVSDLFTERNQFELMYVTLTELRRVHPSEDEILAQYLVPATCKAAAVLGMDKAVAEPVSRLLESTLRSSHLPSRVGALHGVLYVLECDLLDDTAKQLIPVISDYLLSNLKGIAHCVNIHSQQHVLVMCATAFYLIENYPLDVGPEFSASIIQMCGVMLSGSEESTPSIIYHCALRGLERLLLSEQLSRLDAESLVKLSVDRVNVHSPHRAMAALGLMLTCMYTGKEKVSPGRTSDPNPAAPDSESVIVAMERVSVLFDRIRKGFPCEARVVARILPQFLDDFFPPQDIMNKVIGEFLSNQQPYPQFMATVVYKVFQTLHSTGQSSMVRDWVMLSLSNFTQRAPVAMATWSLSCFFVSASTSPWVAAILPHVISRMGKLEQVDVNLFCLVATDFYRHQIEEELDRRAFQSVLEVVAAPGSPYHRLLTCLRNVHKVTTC
# Sequence of UniProt Q53GQ0 (Q53GQ0 whole entry, looked up): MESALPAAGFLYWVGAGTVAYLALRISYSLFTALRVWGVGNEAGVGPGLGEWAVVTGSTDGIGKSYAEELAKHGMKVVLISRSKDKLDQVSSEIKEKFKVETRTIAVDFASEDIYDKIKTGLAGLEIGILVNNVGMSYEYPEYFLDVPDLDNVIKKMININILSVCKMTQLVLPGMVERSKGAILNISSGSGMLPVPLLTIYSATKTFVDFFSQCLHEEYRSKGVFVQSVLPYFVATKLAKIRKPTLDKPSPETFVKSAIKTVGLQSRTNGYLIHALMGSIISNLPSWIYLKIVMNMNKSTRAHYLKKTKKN
# Sequence of UniProt Q9NVX0 (Q9NVX0 whole entry, looked up): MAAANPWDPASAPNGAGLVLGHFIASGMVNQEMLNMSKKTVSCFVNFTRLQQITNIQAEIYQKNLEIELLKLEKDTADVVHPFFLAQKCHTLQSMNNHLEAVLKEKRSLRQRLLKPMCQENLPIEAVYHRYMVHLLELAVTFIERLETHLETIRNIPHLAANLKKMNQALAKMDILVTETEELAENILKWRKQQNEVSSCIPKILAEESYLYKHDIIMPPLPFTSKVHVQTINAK
# Sequence of UniProt Q9HAV0 (Q9HAV0 whole entry, looked up): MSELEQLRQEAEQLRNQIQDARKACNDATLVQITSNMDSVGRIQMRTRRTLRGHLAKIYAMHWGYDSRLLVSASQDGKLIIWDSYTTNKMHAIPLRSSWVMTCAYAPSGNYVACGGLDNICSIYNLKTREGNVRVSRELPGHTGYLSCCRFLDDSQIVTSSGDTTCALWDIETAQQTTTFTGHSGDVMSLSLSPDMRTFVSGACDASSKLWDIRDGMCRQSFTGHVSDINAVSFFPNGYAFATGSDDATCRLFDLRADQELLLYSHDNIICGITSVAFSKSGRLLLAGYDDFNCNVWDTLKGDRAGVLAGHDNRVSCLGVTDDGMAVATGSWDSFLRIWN
# Sequence of UniProt Q9NSC5 (Q9NSC5 whole entry, looked up): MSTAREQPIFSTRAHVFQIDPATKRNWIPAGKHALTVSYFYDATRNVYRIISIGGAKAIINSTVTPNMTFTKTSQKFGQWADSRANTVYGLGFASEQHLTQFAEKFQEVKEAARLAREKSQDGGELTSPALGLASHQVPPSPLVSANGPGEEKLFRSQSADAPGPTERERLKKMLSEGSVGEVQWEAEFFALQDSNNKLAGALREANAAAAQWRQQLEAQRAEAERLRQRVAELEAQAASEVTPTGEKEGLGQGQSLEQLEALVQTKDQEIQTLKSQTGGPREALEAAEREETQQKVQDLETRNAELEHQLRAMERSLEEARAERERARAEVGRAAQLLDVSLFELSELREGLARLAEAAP
# Sequence of UniProt Q9BX10 (Q9BX10 whole entry, looked up): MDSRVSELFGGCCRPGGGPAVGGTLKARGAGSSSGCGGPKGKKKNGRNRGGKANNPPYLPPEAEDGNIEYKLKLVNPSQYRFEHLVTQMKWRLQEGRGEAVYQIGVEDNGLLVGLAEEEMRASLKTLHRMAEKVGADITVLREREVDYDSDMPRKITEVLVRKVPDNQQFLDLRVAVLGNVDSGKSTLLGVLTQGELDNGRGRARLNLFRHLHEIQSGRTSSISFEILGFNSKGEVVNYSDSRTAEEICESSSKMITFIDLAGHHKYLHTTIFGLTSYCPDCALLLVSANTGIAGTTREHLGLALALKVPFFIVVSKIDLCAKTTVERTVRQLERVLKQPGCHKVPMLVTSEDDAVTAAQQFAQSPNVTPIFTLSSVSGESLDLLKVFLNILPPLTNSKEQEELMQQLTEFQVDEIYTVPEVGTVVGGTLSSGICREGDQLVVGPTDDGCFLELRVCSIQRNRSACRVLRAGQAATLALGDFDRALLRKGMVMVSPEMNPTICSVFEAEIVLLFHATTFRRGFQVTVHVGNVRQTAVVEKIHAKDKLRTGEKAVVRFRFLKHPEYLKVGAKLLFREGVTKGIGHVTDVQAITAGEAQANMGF
Target,log2 fold change (ibrutinib),log2 fold change [1],log2 fold change (ralimetinib),log2 fold change [2],log2 fold change [3],log2 fold change [4],log2 fold change [5],log2 fold change [6],log2 fold change [7],log2 fold change [8]
ITPKA (UniProt P23677),0.043,-0.009,0.007,-0.044,0.011,0.023,0.002,-0.012,0.022,0.026
HMBOX1 isoform 5 (UniProt Q6NT76),0.051,0.021,0.026,0.007,0.072,-0.014,0.052,0.015,0.005,0.054
HARS (UniProt P12081),-0.049,0.022,-0.002,0.015,-0.039,-0.015,0.008,0.005,0.008,0.005
GNB1 (UniProt P62873),0.018,-0.018,-0.036,0.057,0.003,-0.052,0.076,0.145,-0.076,-0.011
HDAC3 (UniProt O15379),-0.004,0,0.043,0.018,-0.029,-0.03,0,-0.003,-0.082,-0.007
GLB1 (UniProt P16278),0.002,-0.008,-0.005,-0.03,0.003,-0.009,-0.001,-0.011,0.025,0.015
GIT1 (UniProt Q9Y2X7),0.075,-0.002,-0.042,0.033,-0.004,-0.074,-0.012,0.044,-0.007,0.024
HDHD5 (UniProt Q9BXW7),-0.027,0.018,0,0.073,-0.042,0.011,-0.023,-0.007,0.024,-0.001
HAUS2 (UniProt Q9NVX0),0.145,0.1,0.054,0.058,0.003,0.026,-0.079,-0.017,0.023,-0.021
IRF2BP1 (UniProt Q8IU81),0.003,0.027,0.008,0.02,0.006,-0.016,-0.027,0.02,-0.001,-0.038
HAUS6 (UniProt Q7Z4H7),0.025,-0.054,0.027,-0.003,-0.015,0.029,0.01,-0.008,0.073,0.078
HDAC6 (UniProt Q9UBN7),-0.051,0.003,-0.024,-0.041,-0.014,-0.036,-0.002,0.008,-0.01,0.01
KARS1 (UniProt Q15046),0.009,0.012,0.016,0.018,0.001,-0.011,0.024,-0.014,0.015,0.029
GTPBP2 (UniProt Q9BX10),0.008,-0.123,0.042,-0.035,0,0.004,-0.018,0,0.047,-0.032
HAUS4 (UniProt Q9H6D7),0.04,-0.033,0.003,0.01,-0.004,0.006,-0.016,-0.008,0.057,-0.01
HK1 isoform 2 (UniProt P19367),-0.007,0.005,-0.008,0.021,-0.029,-0.029,0.025,0.023,0.016,0.008
HSPA8 (UniProt E9PN89),0.081,-0.051,0.034,-0.215,0.007,-0.036,0.017,0.093,0.231,-0.083
HS1BP3 (UniProt Q53T59),-0.01,0.001,0.017,0,-0.013,0.005,0.056,0.016,-0.005,-0.013
GNB4 (UniProt Q9HAV0),-0.104,-0.071,0.009,-0.026,0,-0.05,-0.036,0.073,0.084,0.202
GSK3A (UniProt P49840),-0.01,0.146,0.022,-0.001,-0.045,-0.017,0.01,-0.109,-0.007,0.207

Target,log2 fold change (ibrutinib),log2 fold change [1],log2 fold change (ralimetinib),log2 fold change [2],log2 fold change [3],log2 fold change [4],log2 fold change [5],log2 fold change [6],log2 fold change [7],log2 fold change [8]
INTS7 (UniProt Q9NVH2),0.012,0.061,0.083,-0.024,0.023,0.023,-0.09,0.543 (active),0.007,0.039
HIST2H2AA3 (UniProt Q6FI13),-0.011,-0.014,-0.112,0.065,0,-0.012,0.028,-0.046,0.032,0.045
IMPDH2 (UniProt H0Y4R1),-0.025,-0.047,-0.069,-0.112,–,-0.019,0.032,-0.04,0.062,0.032
GORASP1 (UniProt Q9BQQ3),–,0.137,-0.01,-0.011,0.019,0.038,0.027,-0.061,-0.034,-0.02
IGF2BP2 isoform 6 (UniProt Q9Y6M1),–,-0.031,–,–,–,–,–,–,–,-0.016
GSTM2 (UniProt P28161),0.081,0.009,-0.006,-0.067,-0.021,-0.119,-0.033,–,0.004,-0.021
GYPA (UniProt P02724),0.318,0.102,-0.052,0.054,-0.095,–,-0.085,0.018,-0.037,-0.034
ITPRIP (UniProt Q8IWB1),–,–,–,–,0.023,–,0.041,–,–,–
ITGB1BP2 (UniProt Q9UKP3),–,–,–,–,–,–,0.139,–,–,–
HTT (UniProt P42858),0.11,–,0.065,0.008,-0.032,0.047,-0.032,0.035,0.04,–
KDM5B isoform 2 (UniProt Q9UGL1),-0.075,-0.046,-0.083,-0.165,-0.072,–,-0.129,-0.016,-0.095,-0.098
GTPBP6 (UniProt O43824),–,–,–,–,–,–,-0.617,–,–,–
GPN2 (UniProt Q9H9Y4),–,-0.022,0.12,0.028,-0.042,0.036,0.025,0.067,0.057,0.019
HMGA1 isoform 2 (UniProt P17096),–,0.053,-0.122,0.088,-0.029,0.047,-0.229,-0.034,0.054,0.01
HNRNPUL1 (UniProt M0R247),-0.045,–,–,–,0.016,–,–,–,–,–
"HNRNPL, A0A3B3ITJ4",0.033,0.033,–,–,–,–,–,–,–,-0.104
KATNBL1 (UniProt Q9H079),–,-0.002,–,–,0.156,-0.029,-0.002,0.082,–,-0.025
JAK3 (UniProt P52333),0.076,0.056,–,–,–,–,–,-0.016,–,0.078
HMGN5 (UniProt Q5JSK9),0.051,-0.007,–,–,–,-0.094,–,–,–,-0.005
HNRNPD (UniProt D6RF44),–,–,–,–,–,0.111,–,-0.334,–,–

Target,log2 fold change (ibrutinib),log2 fold change [1],log2 fold change (ralimetinib),log2 fold change [2],log2 fold change [3],log2 fold change [4],log2 fold change [5],log2 fold change [6],log2 fold change [7],log2 fold change [8]
HECW2 (UniProt Q9P2P5),–,–,0.106,-0.148,-0.036,0.019,-0.091,0.116,0.073,–
ITPR2 (UniProt Q14571),–,-0.04,0.069,-0.233,0.063,-0.137,-0.072,–,-0.031,-0.322
HNRNPM (UniProt M0QZM1),0.003,–,–,–,–,–,0.121,-0.068,–,–
GTF3C3 (UniProt Q9Y5Q9),0.033,-0.001,0.027,-0.005,0.02,-0.003,-0.112,0.014,0.047,-0.007
HDAC3 (UniProt E7ESJ6),–,-0.107,–,–,–,–,–,–,–,-0.004
GPA33 (UniProt Q99795),0.037,-0.029,0.188,-0.123,-0.067,-0.091,0,–,-0.024,0.026
H3-3A (UniProt P84243),0.042,-0.047,–,–,0.013,–,–,-0.034,–,-0.086
HSD17B12 (UniProt Q53GQ0),-0.016,0.004,-0.026,0.048,0.069,0,0.024,-0.036,0.049,0.003
INTS3 (UniProt Q68E01),0.044,0.024,0.019,-0.032,0.032,-0.035,0.004,0.009,0.025,-0.032
HADHA (UniProt P40939),0.078,-0.057,0.012,0.05,-0.042,-0.031,-0.01,0.055,-0.033,0.077
GPLD1 (UniProt P80108),–,–,–,–,–,–,-0.058,-0.187,–,–
HNRNPH2 (UniProt P55795),0.017,0,-0.03,-0.023,-0.01,0.056,0.024,0.081,0.053,0.029
HYDIN (UniProt Q4G0P3),–,-0.076,0.148,-0.071,–,–,-0.05,–,-0.107,0.017
ISL2 (UniProt Q96A47),0.05,–,0.056,-0.089,0.019,–,-0.003,-0.075,0.01,–
KIAA0930 isoform 2 (UniProt Q6ICG6),-0.16,-0.032,0.091,-0.085,–,-0.014,-0.119,0.042,-0.289,-0.017
HOMER3 (UniProt Q9NSC5),-0.095,-0.01,–,–,–,–,–,-0.028,–,0.048
IPP (UniProt Q9Y573),–,0.042,0.14,-0.056,-0.073,–,-0.006,–,0.088,-0.044
ITM2B (UniProt Q9Y287),-0.04,–,0.131,-0.106,-0.044,0.051,-0.011,0.019,-0.088,–
